Three compounds from ChEMBL document CHEMBL1961873, “Compounds: GSK PKIS; Assays: Nanosyn kinase panel” (2012) can be followed below.

For test [1], the target named is T1, Mitogen-activated protein kinase 12 (Homo sapiens) (UniProt P53778).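 Also: values are averaged p38gamma kinase inhibition readings, compounds tested at 1 µM.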
T1 sequence (whole entry): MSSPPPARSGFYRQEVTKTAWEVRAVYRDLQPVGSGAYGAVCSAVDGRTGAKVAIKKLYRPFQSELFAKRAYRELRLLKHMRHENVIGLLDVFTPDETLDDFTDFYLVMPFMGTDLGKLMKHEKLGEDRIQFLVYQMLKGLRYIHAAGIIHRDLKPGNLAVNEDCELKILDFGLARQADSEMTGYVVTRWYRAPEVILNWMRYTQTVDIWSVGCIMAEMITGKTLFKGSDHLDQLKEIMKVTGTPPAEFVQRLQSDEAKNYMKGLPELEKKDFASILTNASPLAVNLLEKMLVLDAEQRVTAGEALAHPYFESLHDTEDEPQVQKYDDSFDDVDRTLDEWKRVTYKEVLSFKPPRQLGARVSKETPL
Particulars: at 1 µM.

In test [2] the target is SRSF protein kinase 1 (Homo sapiens) (UniProt Q96SB4). Particulars: at 0.1 µM.
The target is the same in test [3]. Particulars: at 1 µM.
In test [4] the target is Phosphatidylinositol 4,5-bisphosphate 3-kinase catalytic subunit alpha isoform (Homo sapiens) (UniProt P42336). The note with it: at 0.1 µM.
Test [5] has the same target. Particulars: at 1 µM.
In test [6] the target is T2, Phosphatidylinositol 4,5-bisphosphate 3-kinase catalytic subunit delta isoform (Homo sapiens) (UniProt O00329).
T2 sequence (whole entry): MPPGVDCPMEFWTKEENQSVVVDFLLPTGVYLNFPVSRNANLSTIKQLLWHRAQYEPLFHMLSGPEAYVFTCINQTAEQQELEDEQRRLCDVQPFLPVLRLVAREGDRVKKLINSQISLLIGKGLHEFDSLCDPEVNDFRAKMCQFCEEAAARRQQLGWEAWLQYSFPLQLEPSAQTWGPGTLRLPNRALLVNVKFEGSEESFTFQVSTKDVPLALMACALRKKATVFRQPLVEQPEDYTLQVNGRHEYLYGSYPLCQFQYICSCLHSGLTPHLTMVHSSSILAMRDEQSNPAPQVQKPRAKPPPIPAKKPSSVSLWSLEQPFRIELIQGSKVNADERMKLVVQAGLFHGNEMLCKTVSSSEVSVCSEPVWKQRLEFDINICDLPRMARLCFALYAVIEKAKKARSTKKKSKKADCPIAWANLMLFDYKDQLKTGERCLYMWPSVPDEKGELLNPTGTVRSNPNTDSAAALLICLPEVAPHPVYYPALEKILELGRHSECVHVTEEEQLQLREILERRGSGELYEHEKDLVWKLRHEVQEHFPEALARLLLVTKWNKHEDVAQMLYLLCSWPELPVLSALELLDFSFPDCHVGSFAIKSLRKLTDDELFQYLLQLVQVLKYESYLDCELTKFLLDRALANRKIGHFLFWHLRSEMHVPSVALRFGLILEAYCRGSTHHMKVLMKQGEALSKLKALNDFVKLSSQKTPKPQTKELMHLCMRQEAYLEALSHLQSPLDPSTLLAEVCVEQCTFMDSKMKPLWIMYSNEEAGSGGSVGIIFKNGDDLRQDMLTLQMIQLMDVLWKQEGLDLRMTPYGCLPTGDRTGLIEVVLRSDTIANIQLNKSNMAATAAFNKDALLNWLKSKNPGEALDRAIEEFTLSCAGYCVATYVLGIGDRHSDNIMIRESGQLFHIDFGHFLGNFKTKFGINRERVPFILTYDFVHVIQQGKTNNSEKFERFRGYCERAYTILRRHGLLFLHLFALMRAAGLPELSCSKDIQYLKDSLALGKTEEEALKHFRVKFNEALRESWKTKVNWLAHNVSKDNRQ
Particulars: at 0.1 µM.

The target in test [7] is T2, Phosphatidylinositol 4,5-bisphosphate 3-kinase catalytic subunit delta isoform (Homo sapiens). The note with it: at 1 µM.
In test [8] the target is Phosphatidylinositol 4-kinase beta (Homo sapiens) (UniProt Q9UBF8). Particulars: at 0.1 µM.
Test [9] has the same target. Particulars: at 1 µM.
Test [10] concerns the target Sphingosine kinase 1 (Homo sapiens) (UniProt Q9NYA1). Particulars: at 0.1 µM.
Test [11] has the same target. The note with it: at 1 µM.
The target in test [12] is T3, Sphingosine kinase 2 (Homo sapiens) (UniProt Q9NRA0).
T3 sequence (whole entry): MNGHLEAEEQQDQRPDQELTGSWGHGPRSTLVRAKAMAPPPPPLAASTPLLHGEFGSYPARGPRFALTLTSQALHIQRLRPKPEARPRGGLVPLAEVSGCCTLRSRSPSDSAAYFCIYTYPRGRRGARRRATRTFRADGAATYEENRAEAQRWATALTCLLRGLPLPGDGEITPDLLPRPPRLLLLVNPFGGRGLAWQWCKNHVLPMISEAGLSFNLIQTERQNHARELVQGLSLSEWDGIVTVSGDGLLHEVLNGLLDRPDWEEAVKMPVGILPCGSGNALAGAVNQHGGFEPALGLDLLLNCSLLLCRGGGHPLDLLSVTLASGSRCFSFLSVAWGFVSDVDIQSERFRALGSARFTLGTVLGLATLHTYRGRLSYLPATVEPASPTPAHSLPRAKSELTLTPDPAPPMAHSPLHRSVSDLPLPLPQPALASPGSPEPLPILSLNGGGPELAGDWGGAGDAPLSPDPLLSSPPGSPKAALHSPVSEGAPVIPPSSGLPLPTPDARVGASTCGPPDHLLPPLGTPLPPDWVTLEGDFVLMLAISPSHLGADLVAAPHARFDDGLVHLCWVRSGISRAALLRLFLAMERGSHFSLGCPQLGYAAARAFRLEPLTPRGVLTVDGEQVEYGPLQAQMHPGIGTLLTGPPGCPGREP
Particulars: at 0.1 µM.

The target in test [13] is T3, Sphingosine kinase 2 (Homo sapiens). The note with it: at 1 µM.
Test [14] concerns the target Casein kinase II subunit alpha (Homo sapiens) (UniProt P68400). Particulars: at 0.1 µM.
The target is the same in test [15]. The note with it: at 1 µM.
Test [16] deals with T4, Inhibitor of nuclear factor kappa-B kinase subunit alpha (Homo sapiens) (UniProt O15111).
T4 sequence (whole entry): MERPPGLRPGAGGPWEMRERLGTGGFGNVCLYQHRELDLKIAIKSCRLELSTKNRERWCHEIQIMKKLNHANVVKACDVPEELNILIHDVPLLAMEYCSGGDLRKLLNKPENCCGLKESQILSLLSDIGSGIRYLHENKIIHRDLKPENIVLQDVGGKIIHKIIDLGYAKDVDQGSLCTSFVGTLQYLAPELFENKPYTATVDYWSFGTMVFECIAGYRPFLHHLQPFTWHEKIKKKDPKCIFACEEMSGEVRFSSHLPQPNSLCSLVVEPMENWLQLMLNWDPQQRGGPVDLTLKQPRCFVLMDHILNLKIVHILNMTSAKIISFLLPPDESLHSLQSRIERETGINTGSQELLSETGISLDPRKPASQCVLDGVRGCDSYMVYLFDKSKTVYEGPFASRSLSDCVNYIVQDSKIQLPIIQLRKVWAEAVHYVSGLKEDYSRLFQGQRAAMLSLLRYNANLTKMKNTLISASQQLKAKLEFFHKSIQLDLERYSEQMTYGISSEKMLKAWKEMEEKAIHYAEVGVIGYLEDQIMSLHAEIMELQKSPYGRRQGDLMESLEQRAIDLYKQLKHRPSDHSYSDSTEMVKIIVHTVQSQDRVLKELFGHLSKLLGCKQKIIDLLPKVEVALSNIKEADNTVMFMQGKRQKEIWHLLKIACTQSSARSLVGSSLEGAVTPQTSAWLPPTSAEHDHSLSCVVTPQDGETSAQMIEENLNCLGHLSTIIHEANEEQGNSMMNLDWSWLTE
The note with it: at 0.1 µM.

Test [17] has as its target T4, Inhibitor of nuclear factor kappa-B kinase subunit alpha (Homo sapiens). The note with it: at 1 µM.
The target in test [18] is T5, Inhibitor of nuclear factor kappa-B kinase subunit beta (Homo sapiens) (UniProt O14920).
T5 sequence (whole entry): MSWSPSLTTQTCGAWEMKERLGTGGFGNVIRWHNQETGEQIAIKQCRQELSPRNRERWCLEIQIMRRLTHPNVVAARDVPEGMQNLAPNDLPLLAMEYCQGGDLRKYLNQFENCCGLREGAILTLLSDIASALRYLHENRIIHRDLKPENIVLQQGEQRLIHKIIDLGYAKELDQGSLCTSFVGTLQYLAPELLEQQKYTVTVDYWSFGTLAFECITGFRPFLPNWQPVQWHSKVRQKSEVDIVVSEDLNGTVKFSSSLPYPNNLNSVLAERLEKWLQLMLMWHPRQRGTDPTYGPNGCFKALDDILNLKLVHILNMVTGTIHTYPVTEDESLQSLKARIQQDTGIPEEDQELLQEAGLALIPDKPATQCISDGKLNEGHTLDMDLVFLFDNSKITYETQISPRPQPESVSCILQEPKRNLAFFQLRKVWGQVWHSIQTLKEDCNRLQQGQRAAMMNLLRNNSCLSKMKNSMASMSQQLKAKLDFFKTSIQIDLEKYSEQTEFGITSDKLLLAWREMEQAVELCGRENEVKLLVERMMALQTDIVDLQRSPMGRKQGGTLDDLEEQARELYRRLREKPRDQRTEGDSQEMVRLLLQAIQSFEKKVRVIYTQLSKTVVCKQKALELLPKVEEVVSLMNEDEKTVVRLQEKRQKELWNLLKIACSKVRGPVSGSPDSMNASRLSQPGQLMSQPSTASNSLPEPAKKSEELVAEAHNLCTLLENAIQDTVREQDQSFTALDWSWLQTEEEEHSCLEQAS
Particulars: at 0.1 µM.

Test [19] deals with T5, Inhibitor of nuclear factor kappa-B kinase subunit beta (Homo sapiens). Particulars: at 1 µM.
Test [20] addresses T6, Inhibitor of nuclear factor kappa-B kinase subunit epsilon (Homo sapiens) (UniProt Q14164).
T6 sequence (whole entry): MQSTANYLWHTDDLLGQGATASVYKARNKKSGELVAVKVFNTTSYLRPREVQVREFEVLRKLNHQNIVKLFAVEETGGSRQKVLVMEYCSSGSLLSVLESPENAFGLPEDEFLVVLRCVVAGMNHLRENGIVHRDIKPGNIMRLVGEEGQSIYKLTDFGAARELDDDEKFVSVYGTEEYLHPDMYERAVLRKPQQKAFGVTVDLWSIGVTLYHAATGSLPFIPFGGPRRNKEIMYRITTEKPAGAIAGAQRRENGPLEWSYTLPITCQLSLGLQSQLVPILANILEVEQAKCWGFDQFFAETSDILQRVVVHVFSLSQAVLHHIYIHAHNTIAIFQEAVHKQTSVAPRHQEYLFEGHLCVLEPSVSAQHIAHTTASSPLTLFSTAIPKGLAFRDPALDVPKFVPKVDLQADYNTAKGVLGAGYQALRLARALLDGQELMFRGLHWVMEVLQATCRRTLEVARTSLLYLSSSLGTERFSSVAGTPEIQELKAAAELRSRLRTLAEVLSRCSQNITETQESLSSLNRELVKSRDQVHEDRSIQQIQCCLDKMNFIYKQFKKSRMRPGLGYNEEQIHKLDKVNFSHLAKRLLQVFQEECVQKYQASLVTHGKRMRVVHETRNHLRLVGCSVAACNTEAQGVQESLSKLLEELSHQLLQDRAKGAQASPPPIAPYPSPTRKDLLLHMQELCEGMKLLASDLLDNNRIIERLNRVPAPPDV
The note with it: at 0.1 µM.

Sequence of Casein kinase II subunit alpha (Homo sapiens) (P68400 whole entry, looked up): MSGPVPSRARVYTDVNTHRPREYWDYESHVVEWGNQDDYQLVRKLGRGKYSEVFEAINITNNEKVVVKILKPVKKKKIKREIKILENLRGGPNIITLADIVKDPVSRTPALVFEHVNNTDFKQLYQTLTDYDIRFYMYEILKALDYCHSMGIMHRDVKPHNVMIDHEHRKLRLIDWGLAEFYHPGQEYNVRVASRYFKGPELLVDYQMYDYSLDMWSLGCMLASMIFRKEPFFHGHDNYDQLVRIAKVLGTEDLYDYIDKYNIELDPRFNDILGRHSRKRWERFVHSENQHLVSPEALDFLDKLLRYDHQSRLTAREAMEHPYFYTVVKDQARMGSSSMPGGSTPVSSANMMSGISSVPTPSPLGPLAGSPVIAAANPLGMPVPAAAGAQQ
Sequence of SRSF protein kinase 1 (Homo sapiens) (Q96SB4 whole entry): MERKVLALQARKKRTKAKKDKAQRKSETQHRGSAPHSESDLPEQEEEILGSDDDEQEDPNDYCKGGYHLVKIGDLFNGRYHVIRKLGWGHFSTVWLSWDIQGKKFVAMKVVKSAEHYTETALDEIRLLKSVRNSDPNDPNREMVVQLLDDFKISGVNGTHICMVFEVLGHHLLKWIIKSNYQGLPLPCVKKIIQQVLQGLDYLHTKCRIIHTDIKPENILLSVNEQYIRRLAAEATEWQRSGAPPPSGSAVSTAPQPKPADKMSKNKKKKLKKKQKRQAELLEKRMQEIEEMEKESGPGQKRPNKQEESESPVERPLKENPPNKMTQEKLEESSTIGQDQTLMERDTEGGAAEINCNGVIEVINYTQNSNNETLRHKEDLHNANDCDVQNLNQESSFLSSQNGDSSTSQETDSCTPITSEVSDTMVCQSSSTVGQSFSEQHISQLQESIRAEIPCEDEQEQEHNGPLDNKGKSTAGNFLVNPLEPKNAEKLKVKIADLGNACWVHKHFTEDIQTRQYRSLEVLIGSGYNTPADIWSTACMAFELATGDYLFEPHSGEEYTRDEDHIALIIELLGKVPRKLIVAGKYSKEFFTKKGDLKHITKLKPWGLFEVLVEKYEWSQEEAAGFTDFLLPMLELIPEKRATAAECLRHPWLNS
Sequence of Phosphatidylinositol 4-kinase beta (Homo sapiens) (Q9UBF8 2-816 limits assumed): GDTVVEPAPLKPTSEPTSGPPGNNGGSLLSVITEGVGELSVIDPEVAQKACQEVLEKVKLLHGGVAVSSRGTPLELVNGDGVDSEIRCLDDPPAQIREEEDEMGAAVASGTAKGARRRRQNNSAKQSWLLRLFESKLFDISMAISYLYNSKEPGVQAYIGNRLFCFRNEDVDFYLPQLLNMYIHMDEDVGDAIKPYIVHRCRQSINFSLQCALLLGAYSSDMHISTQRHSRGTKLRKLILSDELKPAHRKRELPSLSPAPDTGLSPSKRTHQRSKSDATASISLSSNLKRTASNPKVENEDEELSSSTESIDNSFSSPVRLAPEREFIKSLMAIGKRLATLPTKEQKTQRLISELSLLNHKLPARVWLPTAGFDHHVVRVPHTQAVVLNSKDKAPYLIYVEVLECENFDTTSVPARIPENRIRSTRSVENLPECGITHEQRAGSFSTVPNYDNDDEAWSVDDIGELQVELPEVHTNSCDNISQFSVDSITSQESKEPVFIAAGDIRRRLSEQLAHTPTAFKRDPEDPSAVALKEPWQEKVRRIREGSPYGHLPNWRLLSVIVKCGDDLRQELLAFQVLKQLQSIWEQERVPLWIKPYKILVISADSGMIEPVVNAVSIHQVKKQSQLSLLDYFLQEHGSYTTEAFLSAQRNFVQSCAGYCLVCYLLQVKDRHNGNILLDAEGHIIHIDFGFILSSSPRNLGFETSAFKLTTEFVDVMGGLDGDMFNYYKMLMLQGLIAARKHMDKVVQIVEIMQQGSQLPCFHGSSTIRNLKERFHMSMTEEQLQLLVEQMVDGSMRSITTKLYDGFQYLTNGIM
Sequence of Sphingosine kinase 1 (Homo sapiens) (Q9NYA1 whole entry): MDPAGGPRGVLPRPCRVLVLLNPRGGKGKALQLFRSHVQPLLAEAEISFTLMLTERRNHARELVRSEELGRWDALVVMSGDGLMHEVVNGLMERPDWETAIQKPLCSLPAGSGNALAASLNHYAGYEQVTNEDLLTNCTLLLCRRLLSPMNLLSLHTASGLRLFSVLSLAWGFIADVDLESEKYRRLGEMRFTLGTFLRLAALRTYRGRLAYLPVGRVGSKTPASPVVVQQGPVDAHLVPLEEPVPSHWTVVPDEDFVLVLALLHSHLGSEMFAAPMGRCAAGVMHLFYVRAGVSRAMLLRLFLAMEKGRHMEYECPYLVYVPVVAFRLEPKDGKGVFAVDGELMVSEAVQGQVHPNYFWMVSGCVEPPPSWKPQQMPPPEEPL
Sequence of Phosphatidylinositol 4,5-bisphosphate 3-kinase catalytic subunit alpha isoform (Homo sapiens) (P42336 whole entry, canonical isoform): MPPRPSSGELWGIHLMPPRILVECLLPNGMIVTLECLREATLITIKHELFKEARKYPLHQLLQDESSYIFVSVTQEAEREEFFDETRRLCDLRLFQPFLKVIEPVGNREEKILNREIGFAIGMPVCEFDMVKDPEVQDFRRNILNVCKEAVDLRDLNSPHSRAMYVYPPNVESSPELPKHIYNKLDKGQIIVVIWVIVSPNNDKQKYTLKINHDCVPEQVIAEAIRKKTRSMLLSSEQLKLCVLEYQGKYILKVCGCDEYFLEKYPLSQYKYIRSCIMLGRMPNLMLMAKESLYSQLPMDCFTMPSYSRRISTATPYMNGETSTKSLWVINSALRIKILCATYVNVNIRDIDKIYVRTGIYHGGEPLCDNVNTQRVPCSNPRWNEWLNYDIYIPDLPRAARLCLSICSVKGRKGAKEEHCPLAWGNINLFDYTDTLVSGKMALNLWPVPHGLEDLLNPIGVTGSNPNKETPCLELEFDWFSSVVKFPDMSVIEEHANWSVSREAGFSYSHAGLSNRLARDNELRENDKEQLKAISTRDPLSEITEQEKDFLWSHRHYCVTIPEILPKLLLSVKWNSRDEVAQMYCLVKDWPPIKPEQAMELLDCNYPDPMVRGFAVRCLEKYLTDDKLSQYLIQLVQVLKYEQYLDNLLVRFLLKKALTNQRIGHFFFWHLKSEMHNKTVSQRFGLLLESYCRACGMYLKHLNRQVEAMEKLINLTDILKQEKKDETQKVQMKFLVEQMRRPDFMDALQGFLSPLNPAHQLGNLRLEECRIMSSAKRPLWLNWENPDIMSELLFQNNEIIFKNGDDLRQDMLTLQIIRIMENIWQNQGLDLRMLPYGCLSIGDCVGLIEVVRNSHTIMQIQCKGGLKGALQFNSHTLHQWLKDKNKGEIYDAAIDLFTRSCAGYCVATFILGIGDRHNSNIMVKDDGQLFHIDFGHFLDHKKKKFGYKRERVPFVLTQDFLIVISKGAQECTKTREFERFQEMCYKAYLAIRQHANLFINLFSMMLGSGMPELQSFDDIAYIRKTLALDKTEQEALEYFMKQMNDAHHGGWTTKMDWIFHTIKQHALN

A word on the inhibition: it is the change of the read-out against control, counted positive when it falls. Regarding `Cc1ccc(C(=O)NC2CCC2)cc1-c1ccc(C(=O)NCC2CC2)cc1`, the inhibition was 1.52% in [1]; -1.15% in [2]; -3.91% in test [3]; 1.03% in [4]; 2.46% in [5]; 0.19% in test [6]. In addition, the inhibition in test [7] was 3.4%; in [8], -3.28%; in test [9] it was 0.35%; in [10], 0.24%; in [11], -2.08%; in [12] it was 0.15%. In addition, the inhibition is -0.32% in test [13]; 0.14% in test [14]; -0.02% in test [15]; 5.36% in test [16]; 2.23% in test [17]; 3.94% in test [18]. Also, the inhibition in [19] is 0.66%; in test [20] it was 3.52%.

Consider `COc1ccc2cc(-c3c(-c4ccncc4)nc(-c4ccc([S+](C)[O-])cc4C)n3C)ccc2c1` (stereo not given), for which the inhibition is -0.09% in test [1]; -0.31% in [2]; -0.89% in test [3]; -2.02% in test [4]; -0.83% in test [5]; -2.38% in [6]. The inhibition in [7] is -1.78%; in [8] it was 2.91%; in [9], -0.88%; in [10], -0.09%; in test [11], 5.11%; in test [12], 0.43%. Besides, the inhibition in [13] is 0.76%; in [14], 2.77%; in test [15], 3.85%; in test [16], -4.94%; in test [17], -5.55%; in test [18], -0.05%. Moreover, the inhibition in test [19] is -2.53%; in test [20], -2.45%.

In the case of `Fc1ccc(-c2nc3n(c2-c2ccncc2)CCS3)cc1`, the inhibition was 3.41% in [1]; -1.99% in test [2]; -4.38% in test [3]; 3.77% in [4]; 4.45% in test [5]; 3.17% in [6]. Also, the inhibition in test [7] was 4.9%; in test [8], -3.93%; in [9], 0.29%; in [10] it was -3.68%; in test [11], -0.03%; in test [12], -0.14%. Further, the inhibition in [13] was -0.18%; in [14] it was 0.53%; in test [15], -1.41%; in test [16], 5.66%; in [17], 4.06%; in test [18] it was 6.22%. Further, the inhibition in test [19] was determined as 4.63%; in test [20], 5.03%.
